# Hits are enriched below; roughly 12% of the tested compounds scored in any of these assays.
# WT yeast gro inh – growth inhibition of WT yeast, mitochondrial fusion screen | mitochondrial fusion phenotypic screen, WT strain | inhibition, % at 10 µM | 190,000 compounds, 2.1% hits | AID 1362; in the data active = inhibition above about 58%; tested in S. cerevisiae
# ROMK mod – modulators of human ROMK potassium channel | P48048 | Tet-inducible ROMK, thallium flux fluorescence; actives lie on both sides | B-score at 10 µM | 130,000 compounds, 2% hits;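 active = signal ratio slope over the read window, or its plate-corrected B-score, at least 3 SD from the plate mean, either direction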;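 note: B-score of the F/F0 ratio slope over 7 to 12 s after thallium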
# Target sequence (P48048 whole entry, looked up): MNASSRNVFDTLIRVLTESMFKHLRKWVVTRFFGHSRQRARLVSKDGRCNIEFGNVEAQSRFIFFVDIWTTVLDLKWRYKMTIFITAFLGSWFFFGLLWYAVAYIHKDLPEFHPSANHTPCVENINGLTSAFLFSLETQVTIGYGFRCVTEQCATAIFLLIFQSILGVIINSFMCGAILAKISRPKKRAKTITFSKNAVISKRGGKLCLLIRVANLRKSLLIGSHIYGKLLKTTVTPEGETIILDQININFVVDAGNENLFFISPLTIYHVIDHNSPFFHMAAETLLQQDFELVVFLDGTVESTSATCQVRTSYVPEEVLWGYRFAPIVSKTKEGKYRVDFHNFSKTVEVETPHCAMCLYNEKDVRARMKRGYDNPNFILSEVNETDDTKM
# L major viab – reduces viability of Leishmania major promastigotes; 200,000 compounds, 9% hits; resazurin fluorescence viability; inhibition, % at 10 µM; AID 1063; in the data active = inhibition above about 50%;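 note: promastigotes grown with compound for 44 hours at 28 °C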
# Calpain2 inh – calpain II (pig) inhibition | 220,000 compounds, 0.37% hits | inhibition, % at 16 µM | AID 1236 | purified calpain II, fluorogenic peptide substrate, 30 min;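 active = inhibition above about 50%, limit read from the data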
# KCC2 mod – KCC2 (human) Cl- transport modulation | Q9H2X9 | KCC2 cells, thallium flux FluoZin-2 fluorescence | B-score of Tl+ flux slope (higher = more flux/activation; lower = inhibition) at 10 µM | 190,000 compounds, 2.2% hits | AID 1456;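 active = thallium flux slope and its plate-corrected score both differing from the plate sample mean at a set confidence after two filtering rounds, in either direction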;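 note: slope of fluorescence scaled to starting intensity during 10 to 20 s after thallium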
# An asterisk follows results filed as active; / = not tested or not shown.
SMILES,WT yeast gro inh,ROMK mod,L major viab,Calpain2 inh,KCC2 mod
C/C(=N\NC(=O)c1cccc(S(=O)(=O)N2CCOCC2)c1)c1cc2ccccc2o1,/,/,/,-22,0.29
Cc1cccc(N2CCN(S(=O)(=O)c3ccc4c(c3)CCN4C(=O)CCC(=O)O)CC2C)c1 (stereo not drawn),0,/,-6,12,/
Oc1cc(NCc2cccnc2)ccc1-c1nc2ccccc2o1,9,/,99*,-64,0.012
Cc1ccc(Cn2c(SCCN3CCCCC3)nc3c2c(=O)[nH]c(=O)n3C)cc1,0,/,6,25,0.27
Cc1cc(C)nc(/N=C2\NC(=O)CC(C(=O)O)N2c2ccc(C)c(C)c2)n1 (stereo not drawn),-7,-0.017,-3,17,/
CN(CCCNC(=O)CSc1cc(=O)n(C)c2ccc(Cl)cc12)Cc1ccccc1,-1,/,58*,-36,-0.029
Cc1ccc(C(=O)NC2CCN(CC(=O)Nc3cccc([N+](=O)[O-])c3)CC2)cc1,7,-0.95,1,-4,-1
Clc1cccc(Cl)c1Cn1c(-c2cccnc2Cl)nc2ccccc21,4,1.6,76*,6,-0.51
O=C(OCc1nnc(-c2ccc(Cl)cc2)o1)c1ccncc1,3,-0.17,-9,-214,/
CC(C)c1onc(C(=O)N(C)Cc2ccccc2)c1[N+](=O)[O-],14,-0.22,-6,30,-1.7
O=C(CCN1CCN(C/C=C/c2ccccc2)CC1)Nc1ccccc1,5,-1.1,93*,-43,-1.5
CCN(c1cccc(C)c1)S(=O)(=O)c1cccc(C(=O)O)c1,-3,0.057,-10,-19,/
CCCCCCCCOC(=O)CCn1[nH]c(=O)c2ccccc2c1=O,80*,/,-8,7,-0.31
COc1cccc(C(=O)COC(=O)c2ccc(NC(C)=O)cc2)c1,-4,/,81*,20,-0.0021
CC(C)c1ccc2oc(-c3cc(N)ccc3O)nc2c1,68*,2,-3,15,-0.076
COC(=O)c1ccc(Nc2nnc(-c3ccc(C)c(S(=O)(=O)NCC4CCCO4)c3)c3ccccc23)cc1 (stereo not drawn),-1,/,92*,-130,-0.44
O=C1CN(O)C=C2N=c3ccccc3=C2N1c1ccc([N+](=O)[O-])cc1,-24,0.2,9,58*,-0.5
Cc1cc(NC(=O)COC(=O)C2CCC(=O)N2)c([N+](=O)[O-])cc1C (stereo not drawn),-5,/,-6,-35,0.32
CCOc1ccc(CNC(=O)c2cc3oc4ccccc4c3n2C)cc1,9,0.9,-4,-1,-0.42
Cc1cc(C)n2nc(CCCCc3nc4nc(C)cc(C)n4n3)nc2n1,-16,0.46,-3,-12,-0.25
NS(=O)(=O)c1ccc(NC(=O)C(=O)NCCC(=O)O)cc1,/,-0.087,/,-15,0.01
Cn1nnnc1Sc1ncnc2scc(-c3ccccc3)c12,26,/,70*,-52,-1.1
CCN(CC)c1ccc(/C=C(\C#N)c2ccccn2)cc1,68*,1.8,12,10,-0.55
O=C(/C=C/c1ccccc1[N+](=O)[O-])OCC(=O)c1ccccc1,-8,-0.0015,-4,-9,-3
CCN(CC)CCOc1ccc(/C(=C(/Cl)c2ccccc2)c2ccccc2)cc1,98*,-0.11,100*,5,1.5
SMILES,WT yeast gro inh,ROMK mod,L major viab,Calpain2 inh,KCC2 mod
CCN(CC)S(=O)(=O)c1cccc(NC(=O)c2cc(-c3cccs3)nn2-c2ccccc2)c1,-8,0.02,98*,-1,-0.89
CN(Cc1ccccc1)C(=O)Cn1c(=O)oc2cc(S(=O)(=O)N3CCCC3)ccc21,2,/,100*,-17,/
COc1ccccc1N(C)S(=O)(=O)c1ccc(C(=O)OCC(=O)NCC(F)(F)F)cc1,-1,0.087,-10,0,-0.33
COC(=O)c1ccc(N/C(=N/S(=O)(=O)c2ccccc2)c2ccccc2)cc1,-2,/,11,14,-1.1
CCN(CC)CCNC(=O)C12CC3CC(C)(CC(C)(C3)C1)C2,-14,0.097,94*,-10,-3.1
O=C(N/N=C/c1ccc([N+](=O)[O-])o1)c1ccc(O)cc1,5,/,100*,27,0.48
Cc1noc(C)c1COc1ccc(C(=O)OCc2nnc(-c3ccc(Cl)cc3)o2)cc1,-11,/,1,51*,-0.41
Cc1c(C(=O)Nc2ccccc2[N+](=O)[O-])csc1-c1ccccc1,74*,/,-2,3,-0.35
O=[N+]([O-])c1ccc(-c2cn(-c3ccc(Cl)cc3)c(=S)[nH]2)cc1,11,/,-3,33,3.7*
O=C(Nc1cccc(C(F)(F)F)c1)C1CCCN1S(=O)(=O)c1cccc2cccnc12 (stereo not drawn),3,-2.3,84*,0,-1.1
Cc1noc(C)c1COC(=O)[C@H](C)NS(=O)(=O)c1ccc(Cl)c(Cl)c1,3,-1,73*,18,/
Cn1cc(CN2CCN(Cc3ccc4c(c3)OCO4)CC2)c(-c2ccccc2F)n1,5,0.008,60*,-22,/
CNCC(=O)N1CCN(c2ncc(C(F)(F)F)cc2Cl)CC1,8,-0.67,71*,-11,0.84
CCOc1ccc(-c2nnc(Nc3ccc(OC)c(C(=O)N4CCCCC4)c3)c3ccccc23)cc1,11,/,61*,11,-0.55
S=C(NCc1ccco1)N1CCN(Cc2ccc(Cl)cc2Cl)CC1,42,/,6,8,-2.6
Cc1cc(Cn2ccnc2)c(C)cc1Cn1ccnc1,-5,0.24,98*,-1,-0.81
CC(=O)Nc1ccc(C(=O)OCc2ccc(Br)cc2)cc1,69*,/,2,-8,-0.15
Cc1ccc(C)n1-c1cccc(NC(=O)c2ccccc2)c1,5,0.75,76*,17,-3.3
S=c1[nH]nc(Cn2cnc3ccccc32)n1-c1ccccc1Cl,/,/,/,22,0.66
Nc1ccc(N2CCN(c3ccc(Cl)c(Cl)c3)CC2)cc1,47,0.65,98*,7,-1.6
COc1ccc(/C=C/C(=O)c2ccc(O)cc2)cc1,5,/,3,2,-1.3
CN(c1ccccc1)S(=O)(=O)c1ccc(Cl)c(C(=O)NC2=NCCS2)c1,-8,/,7,-23,-0.33
O=C(NNC1=C(C(=O)C(F)(F)F)CCC1)c1ccc(Cl)cc1,8,/,16,-21,1.9
COc1ccc(S(=O)(=O)CCC(=O)N(C)c2ccc(OC)cc2OC)cc1,-1,/,-2,-10,-0.41
COc1ccc(C(=O)Oc2ccc(=O)n(-c3ccccc3)n2)cc1,4,/,-2,-9,-0.029
SMILES,WT yeast gro inh,ROMK mod,L major viab,Calpain2 inh,KCC2 mod
COc1ccccc1OCc1nc(C#N)c(NCc2ccco2)o1,-9,1.1,8,23,-1
CCOC(=O)c1ccc(NC(=O)Cn2ccc([N+](=O)[O-])n2)cc1,7,-0.1,3,-14,0.77
O=C1c2ccccc2C(=O)c2[nH]cnc21,/,/,/,12,1.1
Cc1ccc(NC(=S)NCC2CCCO2)cc1 (stereo not drawn),0,0.047,0,10,-0.025
FC(F)Oc1ccc(-c2c[n+]3c(n2-c2ccccc2)CCCCC3)cc1,/,-0.8,/,-10,1.2
CCOC(=O)C1=C(N)OC2=C(C(=O)CC(C)(C)C2)C1c1ccoc1 (stereo not drawn),-4,-0.099,-5,3,/

# Assay outcomes as filed in PubChem BioAssay.
